# Measured values reported in the supplement of paper PMC12067926.
# Tested on: Bacillus 1 (Bacillus foraminis)
# Assay: relative growth (AUC of 72 h growth curve relative to DMSO control, dAUC) (ratio); higher = more growth (less inhibition), active = hit call of the paper
# Settings: 20 µM;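 active = growth AUC significantly below the DMSO wells by Dunnett test; inactive = the rest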
# Experimental: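 Environmental bacterial isolates (Iceland stream sediment and Silwood Park soil) and whole stream-sediment communities were grown in LB from a 1:100 dilution with each pesticide at 20 µM (1% DMSO). A600 was read hourly for 72 h and the area under a spline-fitted growth curve (AUC) was computed. dAUC is the mean AUC of 3 biological replicates divided by the mean AUC of the DMSO controls. Significance was tested by Dunnett's test against the DMSO control.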
row,SMILES,relative growth
1,COc1ccc(-c2ccccc2)cc1NNC(=O)OC(C)C,1.03 (inactive)
2,O=C(O)c1nc(Cl)ccc1Cl,0.984 (inactive)
3,O=C1c2ccccc2C(=O)N1SC(Cl)(Cl)Cl,1.12 (inactive)
4,CC1(C)C(C(=O)OC(C#N)c2cccc(Oc3ccccc3)c2)C1(C)C (stereo not given),0.917 (inactive)
5,Cc1cccc2sc3nncn3c12,1.03 (inactive)
6,CC(C)N(C)S(=O)(=O)NC(=O)c1cc(-n2c(=O)cc(C(F)(F)F)n(C)c2=O)c(F)cc1Cl,0.998 (inactive)
7,CNC(=O)c1cc(C#N)cc(C)c1NC(=O)c1cc(Br)nn1-c1ncccc1Cl,0.935 (inactive)
8,COc1ccc(C(=CC(=O)N2CCOCC2)c2ccc(Cl)cc2)cc1OC (mixture of isomers),0.924 (inactive)
9,N#Cc1cc(Br)c(O)c(Br)c1,0.916 (inactive)
10,CNC(=O)Oc1cccc2ccccc12,1.05 (inactive)
11,CCC(=O)Nc1ccc(Cl)c(Cl)c1,0.957 (inactive)
12,CCCN(CCOc1c(Cl)cc(Cl)cc1Cl)C(=O)n1ccnc1,1.07 (inactive)
13,Cc1cc(C2CC2)nc(Nc2ccccc2)n1,0.911 (inactive)
14,CCCCN(CCCC)SN(C)C(=O)Oc1cccc2c1OC(C)(C)C2,1.03 (inactive)
15,CCc1cc(C)cc(CC)c1-c1c(OC(=O)C(C)(C)C)n2n(c1=O)CCOCC2,0.912 (inactive)
16,COC(=O)Nc1nc2ccccc2[nH]1,1.1 (inactive)
17,CCN(CC)c1nc(C)cc(OP(=S)(OC)OC)n1,1.03 (inactive)
18,O=C1C2(Cl)C3(Cl)C4(Cl)C(Cl)(Cl)C5(Cl)C3(Cl)C1(Cl)C5(Cl)C24Cl (stereo not given),0.959 (inactive)
19,CCc1cccc(C)c1N(C(=O)CCl)[C@@H](C)COC,1.06 (inactive)
20,CC(C)N1C(=O)N(c2ccccc2)CS/C1=N\C(C)(C)C,1.04 (inactive)

row,SMILES,relative growth
1,Cc1nc(N(C)C)nc(OC(=O)N(C)C)c1C,0.959 (inactive)
2,N#Cc1sc2c(=O)c3ccccc3c(=O)c=2sc1C#N,0.97 (inactive)
3,CCSC(C)CC1CC(=O)C(/C(CC)=N/OC/C=C/Cl)=C(O)C1 (mixture of isomers),1.06 (inactive)
4,C#CCOc1ccc(CCNC(=O)C(OCC#C)c2ccc(Cl)cc2)cc1OC (stereo not given),1.06 (inactive)
5,CO/N=C(/C(=O)OC)c1ccccc1CO/N=C(\C)c1cccc(C(F)(F)F)c1,0.972 (inactive)
6,Cc1nnc(-c2ccccc2)c(=O)n1N,0.881 (inactive)
7,COc1ncc(F)c2nc(S(=O)(=O)Nc3c(F)cccc3F)nn12,1.06 (inactive)
8,O=C(Nc1ccccc1-c1ccc(Cl)cc1)c1cccnc1Cl,1.01 (inactive)
9,CS(=O)(=O)c1cc(C(F)(F)F)ccc1C(=O)c1cnoc1C1CC1,1.02 (inactive)
10,CC(C)OC(=O)Nc1cccc(Cl)c1,1.15 (inactive)
11,O=[N+]([O-])c1cc(C(F)(F)F)c(Cl)c([N+](=O)[O-])c1Nc1ncc(C(F)(F)F)cc1Cl,0.0375 (active)
12,CC(C1CC1)C(O)(Cn1cncn1)c1ccc(Cl)cc1 (stereo not given),1.09 (inactive)
13,O=C(NC(=O)c1c(F)cccc1F)Nc1ccc(Cl)cc1,1.05 (inactive)
14,Fc1ccc(Oc2ccnc3cc(Cl)cc(Cl)c23)cc1,1.04 (inactive)
15,COCC(=O)N(c1c(C)cccc1C)[C@H](C)C(=O)OC,1.06 (inactive)
16,COc1cccc(C(=O)NN(C(=O)c2cc(C)cc(C)c2)C(C)(C)C)c1C,0.966 (inactive)
17,Cc1cc(C)nc(Nc2ccccc2)n1,1.08 (inactive)
18,O=C(NC(=O)c1c(F)cccc1F)Nc1ccc(OC(F)(F)C(F)OC(F)(F)F)c(Cl)c1 (stereo not given),0.942 (inactive)
19,CO/C=C(/C(=O)OC)c1ccccc1COc1cccc(C(F)(F)F)n1,1.05 (inactive)
20,COP(=S)(OC)Oc1nc(Cl)c(Cl)cc1Cl,1.08 (inactive)
